Reference: PubChem BioAssay (NCI)
This is part of a sample that, as a whole, favours compounds with a hit. Of some 79,000 tested, about 15% had one in any assay. Values without a mark were called inactive. Active and inactive are the calls of the source. Cut-off read from the data, not from the text of the source: active = growth inhibition above about 70%; inactive = the rest.

Columns and labels:
[1] = NCI Yeast Anticancer Drug Screen. Data for the rad50 strain (AID 155);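 note: 0% = growth of vehicle-only cultures of the same strain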; conditions: S. cerevisiae rad50 strain growth inhibition; at 50.0 µM; stronger effect = higher value
Outline: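 Readout: growth inhibition relative to vehicle-treated cultures. Compound exposure was carried out in a genetically defined yeast strain deficient in DNA damage repair.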

[2] = NCI Yeast Anticancer Drug Screen. Data for the mec2-1 strain (AID 157); conditions: S. cerevisiae mec2-1 strain, at 50.0 µM, stronger effect = higher value
Outline: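 Compounds were applied to mec2-1 yeast cells. Their growth was then compared with that of vehicle-treated cultures to give growth inhibition.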

[3] = NCI Yeast Anticancer Drug Screen. Data for the sgs1 mgt1 strain (AID 161);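 note: 0% = growth of cultures given vehicle only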; conditions: S. cerevisiae sgs1 mgt1 strain, at 50.0 µM, stronger effect = higher value
Outline: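 Percent growth inhibition was derived by comparing compound-exposed mutant yeast with vehicle-exposed cultures. The strain carries alterations in DNA damage repair.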

[4] = NCI Yeast Anticancer Drug Screen. Data for the cln2 rad14 strain (AID 165);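 note: 0% = growth equal to vehicle treated cultures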; conditions: S. cerevisiae cln2 rad14 strain, at 50.0 µM, stronger effect = higher value
Outline: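 Strain: cln2 rad14 yeast, altered in cell cycle control and DNA damage repair. Read-out: growth inhibition vs vehicle.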

[5] = NCI Yeast Anticancer Drug Screen. Data for the bub3 strain (AID 167); conditions: S. cerevisiae bub3 mutant strain, at 50.0 µM, stronger effect = higher value
Outline: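 Readout: yeast growth inhibition, expressed relative to vehicle-only wells. The test organism is a mutant strain from a panel with lesions in DNA repair or checkpoint genes.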

[6] = NCI Yeast Anticancer Drug Screen. Data for the mlh1 rad18 strain (AID 175); conditions: S. cerevisiae mlh1 rad18 strain growth inhibition; at 50.0 µM; stronger effect = higher value
Outline: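 A repair-deficient yeast strain is exposed to test compound, and growth is scored relative to vehicle-treated controls.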

CCOC(=O)c1c(O)[nH]c(=O)c(CC)c1C
growth inhibition [1]: -13.2%
growth inhibition [2]: -29.3%
growth inhibition [3]: -45.8%
growth inhibition [4]: -16.4%
growth inhibition [5]: -30.8%
growth inhibition [6]: -4.1%

CC(C)(CO)C(Cl)C(=O)NCCC(=O)O (configuration not stated)
growth inhibition [1]: -6.05%
growth inhibition [2]: -14.9%
growth inhibition [3]: -13%
growth inhibition [4]: -2%
growth inhibition [5]: 15.7%
growth inhibition [6]: -13.4%

Cc1ccc(NC(=O)Oc2ccc(C#N)cc2)cc1Cl
growth inhibition [1]: 9.45%
growth inhibition [2]: 5.85%
growth inhibition [3]: 21.1%
growth inhibition [4]: 17.8%
growth inhibition [5]: 29.8%
growth inhibition [6]: 27.1%

N#CCCOCc1ccccc1
growth inhibition [1]: -46.8%
growth inhibition [2]: -23.8%
growth inhibition [3]: -1.05%
growth inhibition [4]: -3.15%
growth inhibition [5]: -15.1%
growth inhibition [6]: 0.55%

COC(=O)C1C(=O)C=C(C)C(C(=O)OC)C1c1ccccc1 (configuration not stated)
growth inhibition [1]: 7.7%
growth inhibition [2]: -4.2%
growth inhibition [3]: 6.15%
growth inhibition [4]: -5.85%
growth inhibition [5]: 12.5%
growth inhibition [6]: 0.25%

Cn1ncc(C(=O)O)c1[N+](=O)[O-]
growth inhibition [1]: 6.85%
growth inhibition [2]: -14.5%
growth inhibition [3]: 8.35%
growth inhibition [4]: -37.6%
growth inhibition [5]: -6.2%
growth inhibition [6]: 5.25%

O=C1CCC(=O)N1Cc1ccccc1N=[N+]([O-])c1ccccc1CN1C(=O)CCC1=O
growth inhibition [1]: -37.2%
growth inhibition [2]: -14.7%
growth inhibition [3]: 1.75%
growth inhibition [4]: -0.55%
growth inhibition [5]: -19.5%
growth inhibition [6]: -15.9%

Cc1ccccc1SC(c1ccccc1)(c1ccccc1)c1ccccc1
growth inhibition [1]: -11.2%
growth inhibition [2]: -25.3%
growth inhibition [3]: -0.2%
growth inhibition [4]: -6.55%
growth inhibition [5]: -6.1%
growth inhibition [6]: -37.8%

COc1ccc(CCN2C(CC(=O)c3ccccc3)CCCC2CC(=O)c2ccccc2)cc1OC (configuration not stated)
growth inhibition [1]: -8.05%
growth inhibition [2]: -10.4%
growth inhibition [3]: -0.9%
growth inhibition [4]: -0.2%
growth inhibition [5]: 0.65%
growth inhibition [6]: -2.75%

CCCCCCCCC1C(CCCCCCCC(=O)OC)C2(Cl)C(Cl)=C(Cl)C1(Cl)C2(Cl)Cl (configuration not stated)
growth inhibition [1]: 25.6%
growth inhibition [2]: -11.5%
growth inhibition [3]: -1.05%
growth inhibition [4]: 3.05%
growth inhibition [5]: -1.2%
growth inhibition [6]: 14.3%

COc1cc(CCCO)ccc1O
growth inhibition [1]: 0.85%
growth inhibition [2]: 13.8%
growth inhibition [3]: 0.25%
growth inhibition [4]: -48.1%
growth inhibition [5]: 9.1%
growth inhibition [6]: -4.1%

CS(=O)(=O)OCCn1cnc2nc(NC(=O)c3ccccc3)[nH]c(=O)c21
growth inhibition [1]: -13.1%
growth inhibition [2]: -20.6%
growth inhibition [3]: -12.7%
growth inhibition [4]: 0.55%
growth inhibition [5]: -19.2%
growth inhibition [6]: -24.6%

Nc1cc(=O)[nH]c(NCCCC(N)C(=O)O)n1 (configuration not stated)
growth inhibition [1]: 5.95%
growth inhibition [2]: 8.8%
growth inhibition [3]: 6.55%
growth inhibition [4]: -15.7%
growth inhibition [5]: 0.85%
growth inhibition [6]: 8.9%

CCN(CC)CC1(C)NN=C2C(n3cccc3)=CC=CN21 (configuration not stated)
growth inhibition [1]: -3.7%
growth inhibition [2]: 11.7%
growth inhibition [3]: -3.4%
growth inhibition [4]: -20.6%
growth inhibition [5]: -4.2%
growth inhibition [6]: -4.9%

CN(C)C(=S)Nc1ccc(S(=O)(=O)N2CCCCC2)cc1
growth inhibition [1]: -7.9%
growth inhibition [2]: -28.4%
growth inhibition [3]: -2.7%
growth inhibition [4]: 1.15%
growth inhibition [5]: -16.4%
growth inhibition [6]: -7.85%

O=C(COc1ccc(Cl)cc1)NC(CO)(CO)CO
growth inhibition [1]: 22.1%
growth inhibition [2]: 16.3%
growth inhibition [3]: 18.9%
growth inhibition [4]: 43%
growth inhibition [5]: 17.1%
growth inhibition [6]: 10.8%

O=C(Cl)c1cc(Cl)cc(Cl)c1Br
growth inhibition [1]: 12.9%
growth inhibition [2]: 4.7%
growth inhibition [3]: 34.5%
growth inhibition [4]: 17.6%
growth inhibition [5]: 15.9%
growth inhibition [6]: 25.7%

O=c1oc2ccccc2c2c1Sc1ccccc1N2
growth inhibition [1]: -0.95%
growth inhibition [2]: -22%
growth inhibition [3]: 17%
growth inhibition [4]: 12.8%
growth inhibition [5]: 2.05%
growth inhibition [6]: -9.1%

NCCNc1nc(NCCN)nc(N(CCN)CCN)n1
growth inhibition [1]: 4.85%
growth inhibition [2]: -4.9%
growth inhibition [3]: 7.6%
growth inhibition [4]: 9%
growth inhibition [5]: -17.3%
growth inhibition [6]: 4.05%

COc1ccc2c3c(ccc2c1)C1C(=O)OC(=O)C1CC3 (configuration not stated)
growth inhibition [1]: -2.6%
growth inhibition [2]: 8.6%
growth inhibition [3]: 6.5%
growth inhibition [4]: -36.6%
growth inhibition [5]: -5.95%
growth inhibition [6]: 11.2%

[N-]=[N+]=NCC1OCOC1C1OCOC1CN=[N+]=[N-] (configuration not stated)
growth inhibition [1]: -6.85%
growth inhibition [2]: 10.6%
growth inhibition [3]: -4.05%
growth inhibition [4]: -33.7%
growth inhibition [5]: 4.2%
growth inhibition [6]: -3.5%

NC(N)=NC(CC(=O)O)c1ccccc1 (configuration not stated)
growth inhibition [1]: -1.15%
growth inhibition [2]: -20%
growth inhibition [3]: -26.4%
growth inhibition [4]: -26.2%
growth inhibition [5]: -46.4%
growth inhibition [6]: 10.2%

O=C1OCC=C1COC1OC(CO)C(O)C(O)C1O (configuration not stated)
growth inhibition [1]: -6.35%
growth inhibition [2]: 3.55%
growth inhibition [3]: -12.8%
growth inhibition [4]: 5.05%
growth inhibition [5]: -11.9%
growth inhibition [6]: -41.7%

CC(=O)N1C(=O)NC(=O)C1(C)c1cccs1 (configuration not stated)
growth inhibition [1]: 23.2%
growth inhibition [2]: -8.9%
growth inhibition [3]: 2.9%
growth inhibition [4]: -75.1%
growth inhibition [5]: 2%
growth inhibition [6]: 1.2%

CC(=O)OC/C=C/CN(C)C
growth inhibition [1]: 9.3%
growth inhibition [2]: 4.6%
growth inhibition [3]: -7.25%
growth inhibition [4]: 7.8%
growth inhibition [5]: -6.2%
growth inhibition [6]: 16.5%

CC(=O)n1oc2ccc(Br)cc2c1=O
growth inhibition [1]: -3.6%
growth inhibition [2]: 1.2%
growth inhibition [3]: -7.8%
growth inhibition [4]: -5.4%
growth inhibition [5]: 9.25%
growth inhibition [6]: 9.75%

CC(=O)/C(C=Nc1c(C)n(C)n(C)c1=O)=C(/O)c1ccccc1
growth inhibition [1]: 0.15%
growth inhibition [2]: 4.05%
growth inhibition [3]: -10.4%
growth inhibition [4]: 7.55%
growth inhibition [5]: -19.6%
growth inhibition [6]: 16%

C=CCCCN(c1ccc(C(=O)OCC)cc1)S(=O)(=O)c1ccc(C)cc1
growth inhibition [1]: 28.3%
growth inhibition [2]: -11.4%
growth inhibition [3]: 12.1%
growth inhibition [4]: 12.7%
growth inhibition [5]: -6.1%
growth inhibition [6]: 4.2%

CC(=O)C1=C(C)C2CC3(C)CC(C2(C)C1)C3(C)C (configuration not stated)
growth inhibition [1]: 8.45%
growth inhibition [2]: -17.1%
growth inhibition [3]: -0.95%
growth inhibition [4]: 10.6%
growth inhibition [5]: -9.75%
growth inhibition [6]: -6%

O=C(O)c1cnc2cc3c(cc2c1Nc1cccc(C(F)(F)F)c1)OCO3
growth inhibition [1]: 29%
growth inhibition [2]: -8.85%
growth inhibition [3]: 5.15%
growth inhibition [4]: 6.7%
growth inhibition [5]: 29.4%
growth inhibition [6]: 4.05%

Cc1cccc(Cl)c1NC(=O)NCCCN1CCOCC1
growth inhibition [1]: 2.8%
growth inhibition [2]: -14.9%
growth inhibition [3]: 6.2%
growth inhibition [4]: 14.1%
growth inhibition [5]: -1.75%
growth inhibition [6]: 6.45%

CCN(CC)CCC(O)(c1cccc(Cl)c1)C1CCCCC1 (configuration not stated)
growth inhibition [1]: -1.4%
growth inhibition [2]: -6.25%
growth inhibition [3]: -3.1%
growth inhibition [4]: -68%
growth inhibition [5]: -7.95%
growth inhibition [6]: -7.25%

CC(C)C(CN)(C(C)C)C(C)C
growth inhibition [1]: 2.35%
growth inhibition [2]: 9.65%
growth inhibition [3]: -8.65%
growth inhibition [4]: 8.55%
growth inhibition [5]: 5.3%
growth inhibition [6]: -8.6%

C=CCOC1OC(CS(=O)(=O)O)C(OC(C)=O)C(OC(C)=O)C1OC(C)=O (configuration not stated)
growth inhibition [1]: 17.9%
growth inhibition [2]: 4.2%
growth inhibition [3]: -1.1%
growth inhibition [4]: 21.6%
growth inhibition [5]: -2.75%
growth inhibition [6]: 15.9%

COc1cc(OC)cc(C2OC(N)=C(O)C2=O)c1 (configuration not stated)
growth inhibition [1]: 9.65%
growth inhibition [2]: 4.25%
growth inhibition [3]: 13%
growth inhibition [4]: 14.9%
growth inhibition [5]: 2.35%
growth inhibition [6]: 19.3%

Cc1cc(=O)[nH]c(NN2C(Cl)C(=O)C2c2ccc([N+](=O)[O-])cc2)n1 (configuration not stated)
growth inhibition [1]: 15.8%
growth inhibition [2]: -24.2%
growth inhibition [3]: 12.7%
growth inhibition [4]: 2.7%
growth inhibition [5]: 3.85%
growth inhibition [6]: -18.8%

NS(=O)(=O)c1ccc(NC2=CC(=O)C(=O)c3ccccc32)cc1
growth inhibition [1]: -6.4%
growth inhibition [2]: -5.6%
growth inhibition [3]: -21.4%
growth inhibition [4]: 2.4%
growth inhibition [5]: -7.55%
growth inhibition [6]: -11.6%

N#C/C(=C\c1ccc2ccccc2c1)c1ccccc1
growth inhibition [1]: 37.9%
growth inhibition [2]: 14.9%
growth inhibition [3]: 12.8%
growth inhibition [4]: 17%
growth inhibition [5]: 25.7%
growth inhibition [6]: 52%

COc1ccc(C(=O)Nc2ccn(CCOC(=O)c3ccc(OC)cc3)c(=O)n2)cc1
growth inhibition [1]: -25.9%
growth inhibition [2]: 16.9%
growth inhibition [3]: -3.1%
growth inhibition [4]: -4%
growth inhibition [5]: 2.8%
growth inhibition [6]: -3.55%

CC(=O)Nc1ccccc1C(C)=O
growth inhibition [1]: 5.45%
growth inhibition [2]: -7.25%
growth inhibition [3]: -10.2%
growth inhibition [4]: 10%
growth inhibition [5]: -8.05%
growth inhibition [6]: 4.85%

COc1ccccc1CC(C)N1CCCC1c1ccccc1 (configuration not stated)
growth inhibition [1]: -12.1%
growth inhibition [2]: -6.8%
growth inhibition [3]: -0.9%
growth inhibition [4]: -41.6%
growth inhibition [5]: 4.65%
growth inhibition [6]: 3.4%

CC(C)(C)NC(=S)N/N=C/c1ccccn1
growth inhibition [1]: 77.2% (active)
growth inhibition [2]: 85.2% (active)
growth inhibition [3]: 90.5% (active)
growth inhibition [4]: 88.3% (active)
growth inhibition [5]: 89.7% (active)
growth inhibition [6]: 89.7% (active)
